Values joined by “and” are separate entries in the source; they are usually repeats but may differ in a detail not shown here. Equal values may be shown once. Compounds without any hit were thinned out: in the full panel of roughly 83,000, 20% have a hit.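 Treatment: one concentration, 48 hours, 96-well format. Scoring: percent growth, with anything below 10 considered active.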 Active and inactive are the calls of the source.

The test system of the assay is MDA-MB-468 breast. Put plainly: NCI-60 one-dose screen, 48 h (100 = growth as untreated, 0 = no growth, -100 = all killed). The following applies: 10 µM unless noted.
With `O=C1NC2(CCNCC2)Nc2ccccc21`, the growth was 98.8% (inactive). Consider `COc1ccc2c(c1)c(C1(O)CC(CSC#N)OC1=O)cn2C(=O)c1ccc(Cl)cc1` (stereo not given), for which the growth is 109% (inactive). Under `Oc1ccccc1OB(Oc1ccccc1O)N(CCCl)CCCl` stands 84% (inactive); under `CCN1CC2(CN(CC)C1=S)C(=O)NC(=O)NC2=O`, 116% (inactive). With `C[C@]12CC[C@H](OC3OC(O)C(O)C(O)C3O)C=C1CCC1C2CC[C@]2(C)[C@@H](c3ccc(=O)oc3)CC[C@]12O` (stereo not given in full) the figure was -63.8% (active); with `O=C(CCl)NCNC(=O)CCl`, 96.8% (inactive); with `COC(=O)[C@@H](C)C[C@H](Cc1ccccc1)NC(=O)c1csc([C@@H](C[C@H](C(C)C)N(C)C(=O)[C@@H](NC(=O)[C@H]2CCCCN2C)C2CCCCC2)OC(C)=O)n1`, -8.49% (active). In the case of `C[C@]12CC[C@H](O)C[C@@H]1CC[C@@H]1[C@@H]2CC[C@]2(C)OC(=O)CC[C@@H]12`, the growth is 106% (inactive). Under `COc1ccc(/C(C)=C(\c2ccc(OCCN3CCOCC3)cc2)c2ccc(OC(=O)Cc3ccccc3)cc2)cc1` stands 104% (inactive); under `CN(C)C(=S)SSC(=S)N(C)C`, 96.6% (inactive) and 108% (inactive). Under `Cc1cc(C)c(CBr)c(C)c1` stands 98.9% (inactive); under `C/C(=C\c1ccn(-c2ccc(N)cc2C(F)(F)F)n1)[C@@H]1C[C@@H]2O[C@]2(C)CCC[C@H](C)[C@H](O)[C@@H](C)C(=O)C(C)(C)[C@@H](O)CC(=O)O1`, 28.6% (inactive). As to `CN(CCCl)c1ccc(/C=C/C2=[N+](C)c3ccccc3C2(C)C)cc1`, the growth is -1.54% (active). Under `C[C@]12CCc3nc(-c4ccc(O)c(O)c4)sc3C1=CC[C@@H]1[C@@H]2CC[C@]2(C)C(=O)CC[C@@H]12` stands 80.1% (inactive); under `O=C(O)C(F)F`, 91.4% (inactive); under `Nc1ccc(Cl)cc1`, 97% (inactive). Consider `Nc1ccc(-c2nc3cc(F)ccc3[se]2)cc1F`, for which the growth was -21% (active). Under `CN1CCC(c2c[nH]c3ccccc23)C1` (stereo not given) stands 116% (inactive). With `CC(=O)[O][Hg][c]1ccccc1` the figure was -83.8% (active); with `C[C@]12CC[C@H]3[C@@H](CC=C4c5nc(-c6ccc(Br)cc6)sc5CC[C@@]43C)[C@@H]1CC[C@@H]2O`, 110% (inactive); with `CC1=C(CCCOC(=O)[C@H](N)CC(C)C)C2=C(C)C3(CC3)[C@@](C)(O)C(=O)C2=C1`, -61.5% (active). Under `C[CH2][Pb]([CH2]C)([CH2]C)[O]C(=O)COc1ccccc1` stands 9.74% (active). As for `COC(=O)[C@@H](C)C[C@H](Cc1ccccc1)NC(=O)c1csc([C@@H](C[C@H](C(C)C)N(C)C(=O)[C@@H](NC(=O)[C@H]2CCCCN2C)C(C)C)OC(C)=O)n1`, the growth is -11.2% (active).

As to `C/C(=C\C(=O)O[C@H]1[C@@H]2[C@H](C)CC[C@H]2[C@]2(C)O[C@@]1(C1CCCCC1)C[C@H]2OC(=O)CO)c1ccccc1`, the growth was 28% (inactive). Consider `CC(=O)OC1C(OC/C2=C/C3[C@@H](C(C)C)CC=C(C)[C@@H]3CC(OC(=O)/C=C/c3cn(C)cn3)[C@]3(C)C=C[C@@]2(O)O3)OCC(O)C1O` (stereo not given in full), for which the growth is -19.2% (active). With `ClCCN(CCCl)c1ccc(C=NCCc2c[nH]c3ccccc23)cc1` the figure was -16.7% (active); with `CC1=C(SCCC(=O)OCC(=O)NCCC[Te]c2ccccc2)C(=O)c2ccccc2C1=O`, 9.39% (active). Under `COc1ccc([As]=[As]c2ccc(OC)c(NCS(=O)(=O)O)c2)cc1NCS(=O)(=O)O` (stereo not given) stands -54.2% (active); under `Cn1cc(C=O)c2nccnc21`, 98.1% (inactive). Turning to `C[C@@H]1CCC2[C@@H](C)[C@H](OC(=O)CCC(=O)NCCNC(=O)Cc3cc(=O)oc4cc(N(C)C)ccc34)O[C@@H]3O[C@]4(C)CC[C@@H]1C23OO4` (stereo not given in full), the growth is 63.7% (inactive). Under `COc1ccc(-c2ccc(OC)c(OC)c2OC)cc1` stands -20.7% (active). For `CCOC(=O)C(NC(=O)C(Cc1ccc(N(CCCl)CCCl)cc1)NC(C)=O)C(C)C` (stereo not given), the growth is 92.3% (inactive). With `O=S(=O)(F)c1cccc(Cl)c1C[P+](c1ccccc1)(c1ccccc1)c1ccccc1` the figure was 46.9% (inactive).

On to `CC1=C(O)[C@@](C)(CCCCC[C@H](C)CCCCc2ccc(O)cc2)OOC1=O`, for which the growth was 113% (inactive).

On to `COc1cc(/C=C(/C)[N+](=O)[O-])ccc1O`, for which the growth was -85.4% (active) and -90.3% (active).

As to `Cc1ccc(P(=O)(O)O)cc1`, the growth is 88.3% (inactive). With `CCC(O)(CN)c1ccccc1` (stereo not given) the figure was 101% (inactive); with `O=C(NCCCN1CC1)Nc1cccc2ccccc12`, 103% (inactive) and 90.7% (inactive). `C[C@]12CC[C@@H](OC(=O)N(CCCl)N=O)C[C@@H]1CC[C@@H]1[C@@H]2CC[C@]2(C)C(=O)CC[C@@H]12`: the growth was -31.4% (active). Under `O=C(CC1(O)C(=O)Nc2ccc(F)cc21)c1ccc(C(=O)NCC2CCC3(CC2)OOC2(CCCCC2)OO3)cc1` (stereo not given) stands 47.6% (inactive).

Values taken from PubChem BioAssay (NCI).
